Source: paper PMC5540273 (PLoS ONE, 2017)

Each compound was assayed on FGFR2. Settings: concentration: 1 μM, replicates: in singlicate; n = 1.
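Note: KINOMEscan kinase panel screen.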

Compound	%Inh [%]
O=C(NCCNc1ccnc(Nc2ccc(F)cc2)n1)c1cc2ccccc2s1 [GSK1379874]	62
Cc1nnc(-c2ccc3occ(-c4ccc(C(C)O)cc4)c3c2)o1 (stereo not drawn)	16
NS(=O)(=O)CCc1cccc(Nc2nccc(-c3c(-c4cccc(NC(=O)c5c(F)cccc5F)c4)nn4ccccc34)n2)c1 [GSK336735]	46
NS(=O)(=O)c1cccc(-c2ccc3nccc(-c4cccc(S(N)(=O)=O)c4)c3c2)c1 [GW867253]	0
Cc1nnc(-c2ccc(C)c(-c3ccc(C(=O)Nc4ccc(NS(C)(=O)=O)cc4)cc3)c2)o1 [GW702865]	0
Cl.Nc1ncnc2occ(-c3ccc(NC(=O)Nc4cc(C(F)(F)F)ccc4F)cc3)c12 [SB-707548]	77
O=C(NCCCN1CCOCC1)c1cccc(Nc2nccc(Nc3ccc(Oc4ccccc4)cc3)n2)c1 [GW663929]	0
O=C(c1ccc(-c2cc(-c3c[nH]nc3-c3ccccn3)ccn2)cc1)N1CCOCC1 [GW812171]	0
CN1c2ccc(NCc3ccc(F)cc3)cc2-c2c(cnn2C)S1(=O)=O	2
Cc1nnc(-c2ccc3ncc(-c4ccc(S(C)=O)cc4)n3c2)o1 (stereo not drawn)	0
COc1cc2ncn(-c3cc(OCc4sccc4Cl)c(C(N)=O)s3)c2cc1OC [GSK448459]	15
[2H]C([2H])(c1cccc(C(F)(F)F)c1C)n1ccn2c(=O)nc(N3CCOCC3)cc12 [GSK2336394]	16
